# In the supplement of paper PMC8728848:
# Many of the other results were omitted from the sample, so the strongest signals are more common in it than they were.
# B1: OS9-MRH (Homo sapiens), Q13438 (protein)
# chain: IPELLSPMRDAPCLLKTKDWWTYEFCYGRHIQQYHMEDSEIKGEVLYLGYYQSAFDWDDETAKASKQHRLKRYHSQTYGNGSKCDLNGRPREAEVRFLCDEGAGISGDYIDRVDEPLSCSYVLTIRTPRLCPHPLLRPPPSAAPQAI
# Key:
# Test in all cases: glycan array binding signal (z-score within array); higher = stronger binding
# Details in all cases: glycan notation: IUPAC condensed, linker removed
# [1] = target: Fuc(a1-2)Gal(b1-3)GlcNAc6S
# Summary of the method: (§1)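 From the Consortium for Functional Glycomics database, 3228 arrays were curated, keeping only those whose protein sequence was available. Binding is given as a within-array Z-score averaged across arrays sharing a protein sequence and across linkers. Negative Z-scores can be read as non-binding.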
# [2] = target: Fuc(a1-2)Gal(b1-3)[Fuc(a1-4)]GlcNAc
# Summary of the method: as §1
# [3] = target: Fuc(a1-2)Gal(b1-3)[Fuc(a1-4)]GlcNAc(b1-2)Man(a1-3)[Fuc(a1-2)Gal(b1-3)[Fuc(a1-4)]GlcNAc(b1-2)Man(a1-6)]Man(b1-4)GlcNAc(b1-4)[Fuc(a1-6)]GlcNAc(b1-4)[Fuc(a1-6)]GlcNAc
# Summary of the method: as §1
# [4] = target: Fuc(a1-2)Gal(b1-3)[Fuc(a1-4)]GlcNAc(b1-3)[Fuc(a1-3)[Gal(b1-4)]GlcNAc(b1-6)]Gal(b1-4)Glc
# Summary of the method: as §1
# [5] = target: Fuc(a1-2)Gal(b1-4)GlcNAc6S
# Summary of the method: as §1
# [6] = target: Fuc(a1-2)[GalNAc(a1-3)]Gal(b1-3)GlcNAc(b1-2)Man(a1-3)[Fuc(a1-2)[GalNAc(a1-3)]Gal(b1-3)GlcNAc(b1-2)Man(a1-6)]Man(b1-4)GlcNAc(b1-4)[Fuc(a1-6)]GlcNAc
# Summary of the method: as §1
# [7] = target: Fuc(a1-3)[Gal(b1-4)]Glc6S
# Summary of the method: as §1
# [8] = target: Fuc(a1-3)[Gal(b1-4)]GlcNAc(b1-3)Gal(b1-4)[Fuc(a1-3)]GlcNAc(b1-3)Gal(b1-4)[Fuc(a1-3)]GlcNAc
# Summary of the method: as §1
# [9] = target: Fuc(a1-3)[GalNAc(b1-4)]GlcNAc
# Summary of the method: as §1
# [10] = target: Gal(a1-3)Gal(b1-4)GlcNAc(b1-6)GalNAc
# Summary of the method: as §1
# [11] = target: Gal(a1-4)Gal(b1-4)GlcNAc(b1-3)Gal(b1-4)Glc
# Summary of the method: as §1
# [12] = target: Gal(b1-3)GalNAc(b1-3)Gal(a1-4)Gal(b1-4)Glc
# Summary of the method: as §1
# [13] = target: Gal(b1-3)GlcNAc(b1-2)Man(a1-3)[GlcNAc(b1-4)][Gal(b1-3)GlcNAc(b1-2)Man(a1-6)]Man(b1-4)GlcNAc(b1-4)GlcNAc
# Summary of the method: as §1
# [14] = target: Gal(b1-3)GlcNAc(b1-3)Gal(b1-4)GlcNAc
# Summary of the method: as §1
# [15] = target: Gal(b1-3)GlcNAc(b1-3)Gal(b1-4)GlcNAc(b1-2)Man(a1-3)[Gal(b1-3)GlcNAc(b1-3)Gal(b1-4)GlcNAc(b1-2)Man(a1-6)]Man(b1-4)GlcNAc(b1-4)GlcNAc
# Summary of the method: as §1
# Gal(b1-3)GlcNAc6S = target: Gal(b1-3)GlcNAc6S
# Summary of the method: as §1
# [16] = target: Gal(b1-4)GlcNAc(b1-2)Man(a1-6)Man(b1-4)GlcNAc(b1-4)GlcNAc
# Summary of the method: as §1
# [17] = target: Gal(b1-4)GlcNAc(b1-2)Man(a1-6)[Man(a1-3)]Man(b1-4)GlcNAc(b1-4)GlcNAc
# Summary of the method: as §1
# [18] = target: Gal(b1-4)GlcNAc(b1-3)Gal(b1-4)GlcNAc(b1-2)[Gal(b1-4)GlcNAc(b1-3)Gal(b1-4)GlcNAc(b1-6)]Man(a1-6)[Gal(b1-4)GlcNAc(b1-3)Gal(b1-4)GlcNAc(b1-2)Man(a1-3)]Man(b1-4)GlcNAc(b1-4)[Fuc(a1-6)]GlcNAc
# Summary of the method: as §1
# [19] = target: Gal(b1-4)GlcNAc(b1-3)Gal(b1-4)GlcNAc(b1-3)Gal(b1-4)GlcNAc(b1-2)Man(a1-3)[Gal(b1-4)GlcNAc(b1-3)Gal(b1-4)GlcNAc(b1-3)Gal(b1-4)GlcNAc(b1-2)Man(a1-6)]Man(b1-4)GlcNAc(b1-4)GlcNAc
# Summary of the method: as §1
# [20] = target: Gal(b1-4)GlcNAc(b1-3)Gal(b1-4)GlcNAc(b1-3)Gal(b1-4)GlcNAc(b1-3)Gal(b1-4)GlcNAc(b1-2)Man(a1-3)[Gal(b1-4)GlcNAc(b1-3)Gal(b1-4)GlcNAc(b1-3)Gal(b1-4)GlcNAc(b1-3)Gal(b1-4)GlcNAc(b1-2)Man(a1-6)]Man(b1-4)GlcNAc(b1-4)[Fuc(a1-6)]GlcNAc
# Summary of the method: as §1
# [21] = target: Gal(b1-4)GlcNAc(b1-3)Gal(b1-4)GlcNAc(b1-3)Gal(b1-4)GlcNAc(b1-3)Gal(b1-4)GlcNAc(b1-2)[Gal(b1-4)GlcNAc(b1-3)Gal(b1-4)GlcNAc(b1-3)Gal(b1-4)GlcNAc(b1-3)Gal(b1-4)GlcNAc(b1-6)]Man(a1-6)[Gal(b1-4)GlcNAc(b1-3)Gal(b1-4)GlcNAc(b1-3)Gal(b1-4)GlcNAc(b1-3)Gal(b1-4)GlcNAc(b1-2)Man(a1-3)]Man(b1-4)GlcNAc(b1-4)[Fuc(a1-6)]GlcNAc
# Summary of the method: as §1
# [22] = target: Gal(b1-4)GlcNAc(b1-3)Gal(b1-4)GlcNAc(b1-3)Gal(b1-4)GlcNAc(b1-3)Gal(b1-4)GlcNAc(b1-3)Gal(b1-4)GlcNAc(b1-2)Man(a1-3)[Gal(b1-4)GlcNAc(b1-3)Gal(b1-4)GlcNAc(b1-3)Gal(b1-4)GlcNAc(b1-3)Gal(b1-4)GlcNAc(b1-3)Gal(b1-4)GlcNAc(b1-2)Man(a1-6)]Man(b1-4)GlcNAc(b1-4)GlcNAc
# Summary of the method: as §1
# Gal6S(b1-4)Glc = target: Gal6S(b1-4)Glc
# Summary of the method: as §1
# Gal6S(b1-4)GlcNAc = target: Gal6S(b1-4)GlcNAc
# Summary of the method: as §1
# GalNAc(a1-3)Gal = target: GalNAc(a1-3)Gal
# Summary of the method: as §1
# GalNAc(a1-3)GalNAc = target: GalNAc(a1-3)GalNAc
# Summary of the method: as §1
# [23] = target: GalNAc(b1-3)Gal(a1-4)Gal(b1-4)GlcNAc(b1-3)Gal(b1-4)Glc
# Summary of the method: as §1
# GalNAc(b1-6)GalNAc = target: GalNAc(b1-6)GalNAc
# Summary of the method: as §1
# [24] = target: GlcNAc(a1-4)Gal(b1-4)GlcNAc(b1-3)Gal(b1-4)GlcNAc
# Summary of the method: as §1
# [25] = target: GlcNAc(a1-4)Gal(b1-4)GlcNAc(b1-3)Gal(b1-4)[Fuc(a1-3)]GlcNAc(b1-3)Gal(b1-4)[Fuc(a1-3)]GlcNAc
# Summary of the method: as §1
# [26] = target: GlcNAc(b1-2)[GlcNAc(b1-4)]Man(a1-3)[GlcNAc(b1-4)][GlcNAc(b1-2)[GlcNAc(b1-6)]Man(a1-6)]Man(b1-4)GlcNAc(b1-4)GlcNAc
# Summary of the method: as §1
# [27] = target: GlcNAc(b1-3)Gal(b1-4)GlcNAc(b1-3)Gal(b1-4)GlcNAc(b1-2)Man(a1-3)[GlcNAc(b1-3)Gal(b1-4)GlcNAc(b1-3)Gal(b1-4)GlcNAc(b1-2)Man(a1-6)]Man(b1-4)GlcNAc(b1-4)[Fuc(a1-6)]GlcNAc
# Summary of the method: as §1
# [28] = target: Man(a1-3)[Man(a1-6)]Man(a1-6)[Man(a1-3)]Man
# Summary of the method: as §1
# [29] = target: Neu5Ac(a2-3)Gal(b1-3)GalNAc6S
# Summary of the method: as §1
# [30] = target: Neu5Ac(a2-3)Gal(b1-3)[Neu5Ac(a2-6)]GlcNAc(b1-3)[Fuc(a1-3)[Gal(b1-4)]GlcNAc(b1-6)]Gal(b1-4)Glc
# Summary of the method: as §1
# [31] = target: Neu5Ac(a2-3)Gal(b1-4)GlcNAc(b1-2)[Neu5Ac(a2-3)Gal(b1-4)GlcNAc(b1-4)]Man(a1-3)[GlcNAc(b1-4)][Neu5Ac(a2-3)Gal(b1-4)GlcNAc(b1-4)Man(a1-6)]Man(b1-4)GlcNAc(b1-4)GlcNAc
# Summary of the method: as §1
# [32] = target: Neu5Ac(a2-3)Gal(b1-4)[Fuc(a1-3)]GlcNAc(b1-2)Man
# Summary of the method: as §1
# [33] = target: Neu5Ac(a2-6)Gal(b1-4)GlcNAc(b1-2)Man(a1-3)[Man(a1-6)]Man(b1-4)GlcNAc(b1-4)GlcNAc
# Summary of the method: as §1
# [34] = target: Neu5Ac(a2-6)Gal(b1-4)GlcNAc(b1-2)[Neu5Ac(a2-6)Gal(b1-4)GlcNAc(b1-4)]Man(a1-3)[GlcNAc(b1-4)][Neu5Ac(a2-6)Gal(b1-4)GlcNAc(b1-4)Man(a1-6)]Man(b1-4)GlcNAc(b1-4)GlcNAc
# Summary of the method: as §1
# [35] = target: Neu5Ac(a2-6)Gal(b1-4)GlcNAc(b1-6)[Gal(b1-3)]GalNAc
# Summary of the method: as §1
# [36] = target: Neu5Ac(a2-6)GalNAc(b1-4)GlcNAc
# Summary of the method: as §1
# [37] = target: Neu5Ac(a2-8)Neu5Ac(a2-8)Neu5Ac(a2-3)Gal(b1-4)Glc
# Summary of the method: as §1
# Neu5Gc(a2-6)GalNAc = target: Neu5Gc(a2-6)GalNAc
# Summary of the method: as §1
binder,measurement,setting,value
B1,glycan array binding signal (z-score),[1],3.15
same,glycan array binding signal (z-score),[2],-1.22
same,glycan array binding signal (z-score),[3],0.415
same,glycan array binding signal (z-score),[4],0.3
same,glycan array binding signal (z-score),[5],2.76
same,glycan array binding signal (z-score),[6],0.172
same,glycan array binding signal (z-score),[7],-1.74
same,glycan array binding signal (z-score),[8],2.81
same,glycan array binding signal (z-score),[9],-0.024
same,glycan array binding signal (z-score),[10],0.493
same,glycan array binding signal (z-score),[11],-0.569
same,glycan array binding signal (z-score),[12],2.47
same,glycan array binding signal (z-score),[13],2.02
same,glycan array binding signal (z-score),[14],-0.137
same,glycan array binding signal (z-score),[15],2.4
same,glycan array binding signal (z-score),Gal(b1-3)GlcNAc6S,-0.326
same,glycan array binding signal (z-score),[16],2.22
same,glycan array binding signal (z-score),[17],1.24
same,glycan array binding signal (z-score),[18],2.17
same,glycan array binding signal (z-score),[19],0.47
same,glycan array binding signal (z-score),[20],-0.755
same,glycan array binding signal (z-score),[21],1.51
same,glycan array binding signal (z-score),[22],2.42
same,glycan array binding signal (z-score),Gal6S(b1-4)Glc,-0.643
same,glycan array binding signal (z-score),Gal6S(b1-4)GlcNAc,-0.312
same,glycan array binding signal (z-score),GalNAc(a1-3)Gal,2.81
same,glycan array binding signal (z-score),GalNAc(a1-3)GalNAc,3.57
same,glycan array binding signal (z-score),[23],-1.33
same,glycan array binding signal (z-score),GalNAc(b1-6)GalNAc,1.14
same,glycan array binding signal (z-score),[24],-0.159
same,glycan array binding signal (z-score),[25],1.12
same,glycan array binding signal (z-score),[26],-1.46
same,glycan array binding signal (z-score),[27],0.656
same,glycan array binding signal (z-score),[28],0.835
same,glycan array binding signal (z-score),[29],0.458
same,glycan array binding signal (z-score),[30],-0.321
same,glycan array binding signal (z-score),[31],0.322
same,glycan array binding signal (z-score),[32],-0.503
same,glycan array binding signal (z-score),[33],-0.807
same,glycan array binding signal (z-score),[34],-0.99
same,glycan array binding signal (z-score),[35],-0.081
same,glycan array binding signal (z-score),[36],5.26
same,glycan array binding signal (z-score),[37],0.1
same,glycan array binding signal (z-score),Neu5Gc(a2-6)GalNAc,1.14
